The text below walks through data of PubChem BioAssay (NCATS).

Unmarked numbers belong to inactive results. Results filed as inconclusive are left out. Active and inactive are the calls of the source. Unless noted, the call rests on the fitted dose curve; in most records, active means well fitted curve in either direction with a large enough effect (not every such curve was filed as active); inconclusive means small, poorly fitted or top-dose-only effect, or another doubt; inactive means flat fitted curve, though single readings scatter. A value given as a limit tells only on which side of the number the result lay.

Assay [1] concerns the target Lysosomal acid glucosylceramidase (Homo sapiens) (UniProt P04062). Kind of assay: Glucocerebrosidase-p2 (AID 348; in the data active means potency below about 10 µM; further: potency means the concentration at half of the fitted maximal effect). The conditions noted are these: purified GBA, blue fluorogenic substrate, 40 min. In outline:
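Normal human glucocerebrosidase (0.2 nM) with blue fluorogenic substrate (80 uM final) in citrate/phosphate pH 5.9 with 10mM sodium taurocholate, 0.01% tween-20; 40 min RT, NaOH/glycine stop; fluorescence Ex 365/Em 440; AC50 from a titration from 0.6 nM upwards.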

Assay [2] can be described thus: AP1 Signaling Pathway (AID 357).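 Further: ME-180 reporter cells stimulated with EGF at its EC50 level; on the % scale 0 is the no-effect control and ±100 the full control effect.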 Conditions: ME-180 AP-1-bla reporter, EGF-induced, beta-lactamase ratio, 5 h; at 7.69 µM (top of the series) unless noted. In outline:
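Read-out was the 460nm/530nm emission ratio (excitation 405nm) after CCF4 loading for 2.5 hours at room temperature. Cells carried an AP-1-driven beta-lactamase reporter, were stimulated with EC50 EGF plus compound for 5 hours, and AC50 values came from titrations.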

Assay [3] is described as follows: NFAT Signaling Pathway (AID 444).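 Further: carbachol stimulus at about its EC50 of 1 µM final; on the % scale 0 is the no-effect control and ±100 the full control effect.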 The conditions noted are these: Jurkat NFAT-bla M1, carbachol, beta-lactamase ratio, 5 h; at 7.69 µM (top of the series) unless noted. In outline: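 Jurkat cells with NFAT-driven β-lactamase reporter and co-expressed M1 receptor, stimulated with carbachol (final 1 uM, ~EC50), compound titration, 5 h at 37 °C. CCF4 loaded 1 h at RT; 460/530 nm ratio gave %activity and AC50.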

Assay [4] can be described thus: Stat Signaling Pathway (AID 446).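 Further: ME-180 cervical cancer cells given 40 pM IL-6 alongside compound; SIE-controlled beta-lactamase reporter measured as 460/530 nm FRET emission ratio; on the % scale 0 is the no-effect control and ±100 the full control effect.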 The conditions noted are these: ME-180 SIE beta-lactamase reporter, IL-6 stimulated, 5 h; at 7.69 µM (top of the series) unless noted. Summed up:
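FRET read-out (405 nm excitation, 460/530 nm emission) of a beta-lactamase reporter under a STAT-inducible element in ME-180 cervical carcinoma cells. Cells with compound receive 40 pM IL-6 for 5 h. Values are normalised to AC90 stimulation and AC90 JAK-inhibitor controls.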

Assay [5] concerns the target Glucocorticoid receptor (Homo sapiens) (UniProt P04150). The assay can be described thus: GR-GFP Redistribution (AID 450;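 active means compounds whose dose series gives a full or clear partial fitted curve of increased nuclear translocation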; further: potency means the concentration at half of the fitted maximal effect). Conditions: U2OS GR-GFP nuclear translocation, laser cytometry, 2 h.
Assay [6] has the same target. The assay can be described thus: GR-EFC Redistribution (AID 451; calls by dose curve; further: potency means the concentration at half of the fitted maximal effect). Conditions: CHO-K1 GR-EFC translocation, beta-gal luminescence, 2 h. Summed up: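 CHO-K1 cells expressing nuclear EA and GR-ED fragments of b-gal; compounds titrated up to 46 uM final, 2 h at 37 C. GR nuclear translocation read as complemented b-gal luminescence after 1 h RT detection.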
Assay [7] deals with Mitogen-activated protein kinase 10 (Mus musculus) (UniProt Q61831). Kind of assay: JNK3 AlphaScreen Assay (AID 530).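 Further: kinase came from lysate of stimulated human HepG2 cells; signal reports phosphorylation of biotinylated GST-cJun 1-79 at Ser73 with 10 µM ATP; on the % scale 0 is the no-effect control and ±100 the full control effect.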 The conditions noted are these: JNK3 lysate, c-Jun phosphorylation; series mostly up to 11.4 µM. In outline: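 HepG2 lysate (IL-1b/TNFa pre-activated) + biotin-GST-cJun 1-79 + anti-pSer73 cJun; cpd titration, 15 min RT; ATP 10 uM start; Tris pH 7.6, MgCl2, DTT, vanadate; beads in EDTA buffer; AlphaScreen.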

Assay [8] addresses 3',5'-cyclic-AMP phosphodiesterase 4B (Homo sapiens) (UniProt Q07343). The assay can be described thus: qHTS Assay for Inhibitors of PDE-IV (AID 607; active means well fitted activation curve with a large enough effect in the main read-out, with a control signal flat, not every such curve was filed as active; further: % of control where 0% means no effect). Conditions: HEK293 ACTOne CNG channel cells, membrane potential fluorescence; series mostly up to 22.9 µM. Summed up: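 Cell-based read-out of cAMP via a modified cyclic nucleotide-gated channel and membrane potential dye (535/590 nm) in HEK293 cells expressing PDE4 endogenously. Compounds tested up to 22.9 uM final; 100 uM RO 20-1724 reference.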

Assay [9] can be described thus: qHTS Assay for Identification of Small Molecule Agonists for Hypoxia Response Element Signaling Pathway (AID 914; active means well fitted activation curve with a large enough effect in the signal ratio, with a control signal flat, not every such curve was filed as active; the % refers to the signal ratio; further: % of control where 0% means no effect). The conditions noted are these: ME-180 (cervical carcinoma) HRE-bla reporter, beta-lactamase ratio, CoCl2, 17 h; activation: hits give high values. In outline: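 In Opti-MEM containing 0.5% dialyzed FBS and 10 mM HEPES, ME-180 HRE-bla cells received a compound titration and EC50 CoCl2. They were incubated 17 hours, then CCF4-loaded 2.5 hours at room temperature before ratio reading.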

Assay [10] concerns the target Cytochrome P450 2C9 (Homo sapiens) (UniProt P11712). The assay can be described thus: qHTS Assay for Inhibitors and Substrates of Cytochrome P450 2C9 (AID 883; active means well fitted curve in the direction sought with a large enough effect; an effect the other way counts as inactive or inconclusive; further: nearly all actives have a fitted effect of over 60% in size; further: potency means the concentration at half of the fitted maximal effect). The conditions noted are these: recombinant CYP2C9, luciferin-H luminescence, 60 min; series mostly up to 11.4 µM. Summed up:
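Human CYP2C9 (10nM) with Luciferin-H at 100uM (its KM) in 25mM KPO4; compound preincubated 10 min at 37C, then NADPH regeneration for 60 min at 37C. Luciferin read by luminescence after detection reagent; normalized to 57uM sulphaphenazole as full inhibition.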

In assay [11] the target is Cytochrome P450 3A4 (Homo sapiens) (UniProt P08684). Kind of assay: qHTS Assay for Inhibitors and Substrates of Cytochrome P450 3A4 (AID 884; active means well fitted curve in the direction sought with a large enough effect; an effect the other way counts as inactive or inconclusive; further: potency means the concentration at half of the fitted maximal effect; nearly all actives have a fitted effect of over 50% in size). The conditions noted are these: recombinant CYP3A4, Luciferin-PPXE luminescence; series mostly up to 57.1 µM. In outline: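 Luminescent readout of luciferin produced by CYP3A4 (20 nM) dealkylation of Luciferin-PPXE, 25 uM (its KM). NADPH-driven reaction ran 60 min at RT after 10 min compound preincubation; data scaled to 57 uM ketoconazole as 100% inhibition.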
Sequence of Cytochrome P450 3A4 (Homo sapiens) (P08684 whole entry, looked up): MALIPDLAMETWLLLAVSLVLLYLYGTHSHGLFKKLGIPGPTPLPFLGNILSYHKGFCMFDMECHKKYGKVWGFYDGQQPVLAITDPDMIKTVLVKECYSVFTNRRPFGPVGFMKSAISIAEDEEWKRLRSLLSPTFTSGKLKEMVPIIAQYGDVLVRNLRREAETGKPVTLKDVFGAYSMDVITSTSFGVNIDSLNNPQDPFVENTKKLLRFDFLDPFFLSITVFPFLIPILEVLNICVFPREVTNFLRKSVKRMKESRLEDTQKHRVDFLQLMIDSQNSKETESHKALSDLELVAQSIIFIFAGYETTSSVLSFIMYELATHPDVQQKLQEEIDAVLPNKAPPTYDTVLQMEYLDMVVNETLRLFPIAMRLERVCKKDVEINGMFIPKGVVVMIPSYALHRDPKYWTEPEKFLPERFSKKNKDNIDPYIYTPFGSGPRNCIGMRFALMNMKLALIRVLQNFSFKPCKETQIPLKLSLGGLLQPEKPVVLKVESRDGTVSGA

Assay [12] has the same target. The assay can be described thus: qHTS Assay for Activators of Cytochrome P450 3A4 (AID 885; active means well fitted curve in the direction sought with a large enough effect; an effect the other way counts as inactive or inconclusive; further: nearly all actives have a fitted effect of over 65% in size). The conditions noted are these: recombinant CYP3A4, Luciferin-PPXE luminescence, 60 min; series mostly up to 11.4 µM. Summed up: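 Luminescent readout of luciferin formed from 25 uM Luciferin-PPXE (KM level) by 20 nM CYP3A4 in 200 mM KPO4, with 60 min NADPH-driven reaction at room temperature after 10 min compound exposure. Ketoconazole (57 uM) defined 100% inhibition.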

Sequence of Lysosomal acid glucosylceramidase (Homo sapiens) (P04062 whole entry, looked up): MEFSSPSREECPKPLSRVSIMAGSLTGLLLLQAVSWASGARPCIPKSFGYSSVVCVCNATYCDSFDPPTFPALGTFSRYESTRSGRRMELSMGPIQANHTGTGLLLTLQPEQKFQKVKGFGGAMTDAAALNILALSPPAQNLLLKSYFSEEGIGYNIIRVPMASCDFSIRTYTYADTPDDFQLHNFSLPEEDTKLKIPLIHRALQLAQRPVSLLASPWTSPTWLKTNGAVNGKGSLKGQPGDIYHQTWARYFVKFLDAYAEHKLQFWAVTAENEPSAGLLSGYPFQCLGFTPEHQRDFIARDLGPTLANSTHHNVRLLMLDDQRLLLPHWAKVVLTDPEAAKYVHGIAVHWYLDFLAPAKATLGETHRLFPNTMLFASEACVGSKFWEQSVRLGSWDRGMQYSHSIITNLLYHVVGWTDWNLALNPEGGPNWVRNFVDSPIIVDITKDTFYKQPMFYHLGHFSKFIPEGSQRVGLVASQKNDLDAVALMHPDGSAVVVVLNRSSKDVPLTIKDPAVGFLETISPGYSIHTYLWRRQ
Sequence of 3',5'-cyclic-AMP phosphodiesterase 4B (Homo sapiens) (Q07343 whole entry, looked up): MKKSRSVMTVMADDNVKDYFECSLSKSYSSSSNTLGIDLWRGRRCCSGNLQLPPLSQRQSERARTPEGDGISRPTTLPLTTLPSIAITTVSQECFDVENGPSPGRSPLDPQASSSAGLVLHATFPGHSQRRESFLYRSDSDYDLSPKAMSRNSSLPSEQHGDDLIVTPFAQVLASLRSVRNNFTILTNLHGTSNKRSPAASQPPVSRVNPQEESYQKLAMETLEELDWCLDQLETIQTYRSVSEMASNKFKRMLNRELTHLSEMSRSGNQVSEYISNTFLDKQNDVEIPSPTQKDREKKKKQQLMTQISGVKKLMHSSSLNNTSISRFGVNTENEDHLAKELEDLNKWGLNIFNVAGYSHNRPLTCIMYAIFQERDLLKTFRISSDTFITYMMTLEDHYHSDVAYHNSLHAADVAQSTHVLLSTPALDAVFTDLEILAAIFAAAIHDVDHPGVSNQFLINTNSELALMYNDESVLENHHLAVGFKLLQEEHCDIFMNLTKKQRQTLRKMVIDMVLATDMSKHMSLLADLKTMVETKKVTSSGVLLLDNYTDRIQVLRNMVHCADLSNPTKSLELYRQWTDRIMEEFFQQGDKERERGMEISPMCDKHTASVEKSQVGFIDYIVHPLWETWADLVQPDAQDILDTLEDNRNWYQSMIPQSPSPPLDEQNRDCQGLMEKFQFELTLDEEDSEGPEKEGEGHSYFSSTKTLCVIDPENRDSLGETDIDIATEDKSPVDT
Sequence of Glucocorticoid receptor (Homo sapiens) (P04150 whole entry, looked up, the tested form may be a part): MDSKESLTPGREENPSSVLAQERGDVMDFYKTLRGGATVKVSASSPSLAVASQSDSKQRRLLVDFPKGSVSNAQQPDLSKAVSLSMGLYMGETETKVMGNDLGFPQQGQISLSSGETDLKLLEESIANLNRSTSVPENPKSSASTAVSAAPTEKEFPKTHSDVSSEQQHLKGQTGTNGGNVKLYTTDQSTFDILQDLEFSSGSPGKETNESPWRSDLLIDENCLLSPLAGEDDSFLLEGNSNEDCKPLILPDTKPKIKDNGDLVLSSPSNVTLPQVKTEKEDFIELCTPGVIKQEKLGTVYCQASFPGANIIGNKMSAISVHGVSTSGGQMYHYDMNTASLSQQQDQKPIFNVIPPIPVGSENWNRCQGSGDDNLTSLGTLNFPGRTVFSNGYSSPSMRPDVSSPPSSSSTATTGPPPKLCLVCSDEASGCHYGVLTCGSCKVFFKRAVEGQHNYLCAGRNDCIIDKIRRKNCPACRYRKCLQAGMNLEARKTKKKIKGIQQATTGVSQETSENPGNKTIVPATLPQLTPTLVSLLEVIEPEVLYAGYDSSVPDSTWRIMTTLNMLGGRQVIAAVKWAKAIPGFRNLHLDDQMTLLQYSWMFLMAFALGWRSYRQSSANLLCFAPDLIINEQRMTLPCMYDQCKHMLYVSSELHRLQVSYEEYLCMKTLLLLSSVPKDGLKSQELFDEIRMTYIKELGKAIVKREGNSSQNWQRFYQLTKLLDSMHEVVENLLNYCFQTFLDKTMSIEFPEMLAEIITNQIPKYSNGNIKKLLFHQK
Sequence of Cytochrome P450 2C9 (Homo sapiens) (P11712 whole entry, looked up): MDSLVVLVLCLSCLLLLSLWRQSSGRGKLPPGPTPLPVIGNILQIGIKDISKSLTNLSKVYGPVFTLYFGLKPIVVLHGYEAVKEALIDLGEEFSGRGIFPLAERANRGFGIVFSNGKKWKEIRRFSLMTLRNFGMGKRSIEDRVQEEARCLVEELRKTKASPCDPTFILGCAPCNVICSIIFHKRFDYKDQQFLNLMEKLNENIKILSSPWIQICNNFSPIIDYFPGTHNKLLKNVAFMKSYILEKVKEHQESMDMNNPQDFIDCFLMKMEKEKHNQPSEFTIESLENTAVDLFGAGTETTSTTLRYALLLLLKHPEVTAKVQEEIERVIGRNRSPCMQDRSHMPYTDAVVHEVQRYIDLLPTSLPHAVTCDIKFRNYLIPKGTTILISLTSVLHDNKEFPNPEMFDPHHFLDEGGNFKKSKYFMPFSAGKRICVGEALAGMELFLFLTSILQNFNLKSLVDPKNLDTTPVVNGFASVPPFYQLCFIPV

With `Clc1ccccc1/C=C\c1ccnc2ccccc12`, the Potency in assay [1] was greater than 11.4 µM; in [5] it was greater than 46 µM; in assay [6], greater than 9.22 µM. In addition, the activity change, negative = inhibition in assay [2] was -23.6%; in assay [3], 2.98%. For the same compound, the activity, negative = inhibition in assay [4] is 1.25%. Besides, the Potency result in assay [7] and in assay [8] was “inactive” throughout. The activation in [9] is -24.5%.
With `NS(=O)(=O)c1ccc(NC(=O)Nc2ccccc2F)cc1`, the Potency in assay [1] was greater than 11.4 µM; in assay [5] it was greater than 46 µM; in assay [6] it was greater than 9.22 µM. Moreover, the activity change, negative = inhibition was -3.3% in assay [2] and 20.2% in assay [3]. Moreover, the activity, negative = inhibition in [4] is 2.14%. Further, the Potency result in [7] and in [8] was “inactive” in each case. In assay [9], the activation was 3.83%.
With `O=C(C[C@@H](C(=O)O)N1CCOCC1)c1ccccc1`, the results for the Potency in assay [1], in assay [5] and in [6] were greater than 11.4 µM, greater than 46 µM and greater than 9.22 µM, respectively. In addition, the activity change, negative = inhibition in [2] is 8.49%; in [3], -28.5%. The activity, negative = inhibition in assay [4] was -2.89%. Moreover, the Potency entry in [7] and in assay [8] was “inactive” in each case. In [9], the activation was 16%.
On to `Cc1ccc(N=Nc2c(O)ccc3cc(S(=O)(=O)O)ccc23)cc1`, for which the Potency in assay [1] was greater than 11.4 µM; in [5], greater than 46 µM; in assay [6], greater than 9.22 µM. Further, the activity change, negative = inhibition was -18.1% in assay [2] and -0.401% in assay [3]. In assay [4], the activity, negative = inhibition is -4.61%. Further, the Potency result in assay [8] was “inactive”.
In the case of `O=C1c2ccccc2C(=O)c2c(Nc3cc4c5c(ccc6c7ccc8c9c(cc(Nc%10cccc%11c%10C(=O)c%10ccccc%10C%11=O)c(c3c56)c97)-c3ccccc3C8=O)C(=O)c3ccccc3-4)cccc21`, the Potency in assay [1] is greater than 11.4 µM; in assay [5] it was greater than 46 µM; in [6], greater than 9.22 µM. For the same compound, the results for the activity change, negative = inhibition in [2] and in assay [3] were 11.6% and 22.7%, respectively. The activity, negative = inhibition in [4] was 11.5%. Moreover, in assay [8], the Potency entry was “inactive”.
Regarding `O=S(=O)(O)c1ccc(N=Nc2ccc3c(S(=O)(=O)O)cccc3c2O)c2ccccc12`, the results for the Potency in assay [1], in assay [5] and in assay [6] were greater than 11.4 µM, greater than 46 µM and greater than 9.22 µM, respectively. Further, the activity change, negative = inhibition in [2] was 1.08%; in [3], 9.05%. For the same compound, the activity, negative = inhibition in assay [4] is -4.32%. Moreover, the Potency result in assay [8] was “inactive”.
Take `O=S(=O)(O)c1ccc(NN(c2c(O)ccc3ccccc23)S(=O)(=O)O)cc1`: the Potency is greater than 11.4 µM in [1], greater than 46 µM in assay [5] and greater than 9.22 µM in [6]. The activity change, negative = inhibition in [2] was 8.88%; in assay [3], -1.45%. For the same compound, the activity, negative = inhibition in [4] is -0.169%. Besides, the Potency result in assay [8] is “inactive”.
Take `c1ccc(-c2cc(-c3cc(-c4ccccn4)[nH]n3)n[nH]2)nc1`: the Potency in [1] is greater than 11.4 µM; in [5], greater than 46 µM; in [6], greater than 9.22 µM. The activity change, negative = inhibition in assay [2] is 4.94%; in assay [3] it was 1.51%. Also, the activity, negative = inhibition in [4] is -2.75%. In addition, the Potency result in assay [7] and in assay [8] was “inactive” in each case. Further, the activation in assay [9] was 3.17%.
Consider `Cn1c(=O)c2[nH]c(CCNC(=O)c3ccccc3)nc2n(C)c1=O`, for which the values for the Potency in assay [1], in assay [5] and in assay [6] were greater than 11.4 µM, greater than 46 µM and greater than 9.22 µM, respectively. The activity change, negative = inhibition in [2] is 5.92%; in assay [3], 10.4%. Further, the activity, negative = inhibition in [4] is 3.06%. The Potency result in assay [7] and in assay [8] was “inactive” each time. In assay [9], the activation was 8.28%.
For the compound `COc1ccc([C@@H](C)c2cc3c(cc2O)OCO3)cc1`, the Potency is greater than 11.4 µM in assay [1]; greater than 46 µM in assay [5]; greater than 9.22 µM in assay [6]; 1.58 µM (active) in assay [10]; 2.51 µM (active) in assay [11]. The values for the activity change, negative = inhibition in assay [2] and in assay [3] were -11.5% and -3.98%, respectively. For the same compound, the activity, negative = inhibition in assay [4] was 4.36%. Moreover, the Potency result in assay [8] and in [12] was “inactive” each time.
With `c1ccc(-c2cnc(-c3ccc(-c4ncc(-c5ccccc5)o4)cc3)o2)cc1`, the Potency in [1] was greater than 11.4 µM; in assay [5], greater than 46 µM; in assay [6] it was greater than 9.22 µM. The activity change, negative = inhibition is -0.667% in assay [2] and 14.2% in assay [3]. Besides, in [4], the activity, negative = inhibition was -0.742%. In addition, the Potency result in [7] and in assay [8] was “inactive” in each case. The activation in assay [9] is 15%.
With `Cc1ccc(N=Nc2c(O)c(S(=O)(=O)O)cc3cc(S(=O)(=O)O)ccc23)c(C)c1`, the figures for the Potency in [1], in assay [5] and in [6] were greater than 11.4 µM, greater than 46 µM and greater than 9.22 µM, respectively. The results for the activity change, negative = inhibition in [2] and in [3] were 19.9% and 10.1%, respectively. The activity, negative = inhibition in assay [4] was -2.41%. Moreover, the Potency entry in [8] was “inactive”.
As to `CC(C)(CCc1nc2ccccc2[nH]1)C(=O)O`, the Potency in assay [1] was greater than 11.4 µM; in assay [5], greater than 46 µM; in assay [6], greater than 9.22 µM. The activity change, negative = inhibition in [2] is -7.34%; in assay [3], 6.77%. The activity, negative = inhibition in assay [4] was 1.19%. Also, the Potency entry in assay [8] and in assay [10] was “inactive” each time.
With `NC[C@H]1O[C@@H](n2cnc3c(=O)[nH]c(N)nc32)[C@@H](O)[C@@H]1O`, the Potency in assay [1] was greater than 11.4 µM; in assay [5], greater than 46 µM; in assay [6], greater than 9.22 µM. Besides, the activity change, negative = inhibition is -6.27% in [2] and 5.35% in assay [3]. Moreover, the activity, negative = inhibition in assay [4] was 3.9%. In addition, the Potency entry in assay [7] and in [8] was “inactive” in each case. Besides, in [9], the activation is 4.86%.
With `CS(=O)(=O)c1ccc(/C=N\NC(N)=S)cc1`, the Potency in assay [1] was greater than 11.4 µM; in assay [5], greater than 46 µM; in assay [6] it was greater than 9.22 µM. The activity change, negative = inhibition in assay [2] was 2.65%; in assay [3], 1.52%. For the same compound, the activity, negative = inhibition in assay [4] is -2.81%. In addition, the Potency result in [8] is “inactive”.
As to `N#CCCn1c(=O)c(-c2cc(F)cc(F)c2)nc2cnc(Oc3cccc(Cl)c3)nc21`, the results for the Potency in assay [1], in [5] and in [6] were greater than 11.4 µM, greater than 9.22 µM and greater than 46 µM, respectively. Besides, the activity change, negative = inhibition in assay [2] was -12.5%; in [3], -4.95%. Further, the activity, negative = inhibition in assay [4] is 12.5%. Moreover, the Potency result in [8] and in [12] was “inactive” each time.
